# Shown are actives, neighbours in structure and some others; about 28% of the full set was active somewhere.
# CYP2C9 inh – inhibitors of human CYP2C9 | AID 777 | P11712 | inhibition, % at 5 µM | CYP2C9 Supersomes, luciferin-H conversion, luminescence | hit rate 20% among 96,000;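 active means blocking of liver enzyme CYP2C9 beyond about 50% at 5 µM, limit read from the data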
# CYP2C19 activ – cytochrome P450 2C19 (human) activation; P33261; recombinant CYP2C19, luciferin-H EGE luminescence; stronger effect = higher value; 0 = fully inhibited enzyme, 1 = untreated enzyme; activation factor at 5 µM; 96,000 tested, under 10 active; AID 1025;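 active means activation factor of at least 2 at 5 µM in the primary screen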;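 further: 0 = wells with 2.5 mM tranylcypromine and 1 = vehicle-only wells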
# CYP2C9 act – increases human cytochrome P450 2C9 activity. P11712. recombinant CYP2C9, luciferin-H conversion, luminescence; stronger effect = higher value; factor 1 = untreated enzyme, 0 = blocked. activation factor at 5 µM. hit rate 1.4% among 96,000;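 active means activation factor of 2 or more for CYP2C9 at a 5 µM dose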;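 further: 0 = sulfaphenazole-blocked wells and 1 = vehicle-only wells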
# CYP2C19 inhib – human CYP2C19 inhibition; hit rate 21% among 96,000; inhibition, % at 5 µM; CYP2C19 Supersomes, luciferin-H EGE luminescence, 30 min; P33261;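 active means CYP2C19 inhibition above a set limit at 5 µM in the primary screen, cut at about 50% in these data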;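 further: plate controls were negative control wells for no effect and 2.5 mM tranylcypromine positive control for full effect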
# PTK2B oligo ant – Pyk2 (human) oligomerization antagonism; hit rate 0.83% among 99,000; Q14289; AID 1347419; Q293 cells, Pyk2 FERM NanoBiT luminescence; stronger effect = lower value; z-score (the deposit names both 25 µM and 10 µM);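 active means Z-score of -3 or lower, scaled per plate to the spread of control and sample wells; inactive means z-score above -3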;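 further: negative z-score means lost luminescence so less FERM oligomerization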
# Target sequence (Q14289 whole entry, looked up): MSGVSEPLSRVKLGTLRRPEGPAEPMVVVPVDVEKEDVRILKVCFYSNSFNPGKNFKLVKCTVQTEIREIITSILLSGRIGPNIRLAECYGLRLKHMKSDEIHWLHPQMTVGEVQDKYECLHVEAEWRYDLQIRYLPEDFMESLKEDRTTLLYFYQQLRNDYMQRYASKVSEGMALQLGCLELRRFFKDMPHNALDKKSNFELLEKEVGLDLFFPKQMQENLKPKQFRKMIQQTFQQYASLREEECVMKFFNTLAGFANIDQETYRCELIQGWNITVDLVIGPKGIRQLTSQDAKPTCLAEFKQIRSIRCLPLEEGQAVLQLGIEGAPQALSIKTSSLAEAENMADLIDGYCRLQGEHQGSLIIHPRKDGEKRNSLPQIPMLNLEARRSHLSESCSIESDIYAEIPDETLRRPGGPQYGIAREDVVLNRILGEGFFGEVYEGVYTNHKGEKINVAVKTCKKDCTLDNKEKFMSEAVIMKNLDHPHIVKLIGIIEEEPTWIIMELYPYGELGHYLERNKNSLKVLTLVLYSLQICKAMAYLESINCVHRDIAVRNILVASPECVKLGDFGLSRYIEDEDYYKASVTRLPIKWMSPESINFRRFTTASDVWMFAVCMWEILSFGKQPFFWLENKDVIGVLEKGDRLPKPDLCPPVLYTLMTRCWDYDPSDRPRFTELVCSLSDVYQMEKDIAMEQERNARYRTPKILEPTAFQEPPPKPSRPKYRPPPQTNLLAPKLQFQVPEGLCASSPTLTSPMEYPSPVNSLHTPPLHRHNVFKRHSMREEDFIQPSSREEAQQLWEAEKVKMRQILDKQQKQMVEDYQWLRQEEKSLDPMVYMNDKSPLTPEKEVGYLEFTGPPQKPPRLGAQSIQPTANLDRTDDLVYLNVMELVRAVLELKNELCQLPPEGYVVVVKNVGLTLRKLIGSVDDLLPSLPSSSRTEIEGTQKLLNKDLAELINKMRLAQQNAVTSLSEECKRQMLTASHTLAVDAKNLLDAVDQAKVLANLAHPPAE
# * = called active by the depositor; . = no result shown.
SMILES,CYP2C9 inh,CYP2C19 activ,CYP2C9 act,CYP2C19 inhib,PTK2B oligo ant
Cc1occc1-c1nnc(SCC(=O)NCc2cccs2)n1-c1ccc(F)cc1,63*,0.6,0.4,43,-0.71
CC(C)COC(=O)N1CC(O)CC1C(=O)O (stereo not drawn),2,0.9,1,5,0.81
Cc1c2cnn(CC(=O)Nc3cccc(C(F)(F)F)c3)c(=O)c2c(C)n1Cc1ccccc1F,.,.,.,.,0.28
O=C(CSCc1ccc(F)cc1)N1CCN(c2ccc(F)cc2)CC1,18,0.7,0.8,33,0.12
Cn1ccnc1SCc1ccc([N+](=O)[O-])cc1,14,0.4,0.9,55*,-0.06
Cc1cc(=O)oc(C)c1C(=O)OCC(=O)c1ccccc1,12,0.6,0.9,39,0.76
CCOc1cc(C(=O)Nc2ccccc2N2CCN(S(C)(=O)=O)CC2)cc(OCC)c1OCC,20,0.8,0.8,20,0.53
COC(=O)[C@@H]1C2CCC(C(=O)Nc3ccccc3)(CC2)[C@@H]1C(=O)OC,16,0.8,0.8,20,-0.06
CC(=O)NC(CCS(C)(=O)=O)C(=O)Nc1ccccc1Cl (stereo not drawn),10,0.9,0.9,11,-0.37
Cc1ccc(NS(C)(=O)=O)c(C(=O)c2ccccc2)c1,29,0.3,0.7,70*,1.2
CCCCNC(=O)c1onc(CCl)c1C(=O)OC,-8,0.8,1.1,15,.
CCC(C)NC(=O)Cn1cnc2sc(C)cc2c1=O (stereo not drawn),12,0.9,0.9,7,-0.13
COc1ccccc1NC(=O)CN1C(=O)C2(OCCCO2)c2ccccc21,70*,0.2,0.3,80*,0.79
COC(=O)c1sccc1NC(=O)c1ccc(OC)c(OC)c1,17,0.9,0.8,11,-1.4
CCOC(=O)C1CCCN(C(=O)CCNS(=O)(=O)c2ccc3c(c2)CCC(=O)N3)C1 (stereo not drawn),1,1.2,1,-18,0.17
Clc1nnc2ccc(-c3ccccc3)nn12,-8,1.1,1.1,-6,0.79
COc1ccccc1N(CC(=O)Nc1cccnc1)S(C)(=O)=O,31,0.3,0.7,68*,0.75
CN(CCCNS(=O)(=O)c1cccc2cccnc12)Cc1ccccc1,-147,0.6,2.5*,37,.
COc1cc(/C=C2\SC(=S)N(Nc3ncc(C(F)(F)F)cc3Cl)C2=O)ccc1O,52*,0.5,0.5,54*,-3.1*
CO/N=C/c1ccc(N2CCN(C(=O)c3ccc(C)cc3)CC2)c([N+](=O)[O-])c1,37,0.6,0.6,39,-0.22
C=CCSc1nc(N)c(C(=O)Nc2ccccc2)cc1C#N,45,0.8,0.6,23,-0.4
N#C/C(=C\c1ccc(O)c(O)c1)S(=O)(=O)c1ccccc1,40,0.6,0.6,41,-1.9
CCOc1cc(C)nc(N2CCCC(C(=O)NCc3ccccc3F)C2)n1 (stereo not drawn),-20,0.4,1.2,58*,-0.01
O=C1CCCc2ccccc2N1Cc1c(Cl)cccc1Cl,91*,0,0.1,96*,-0.91
CC1CCN(c2ncnc3nc[nH]c23)CC1,6,1,0.9,-2,.
SMILES,CYP2C9 inh,CYP2C19 activ,CYP2C9 act,CYP2C19 inhib,PTK2B oligo ant
Cc1nn(-c2ccccc2)c2sc(C(=O)N3CCOCC3)cc12,.,.,.,.,-1
Cc1ccc(-c2nnc(Nc3ccccc3)c3ccccc23)cc1S(=O)(=O)NCC1CCCO1 (stereo not drawn),64*,0.4,0.4,56*,-1.7
COc1ccc(NC(=O)CN2CCN(c3ccccc3F)CC2)cc1,68*,0.4,0.3,55*,1
O=C(OCc1nc2ccc(Cl)cc2n1CCO)c1ccc2c(c1)OCO2,43,0.8,0.6,17,-0.92
CCc1ccc(OCC(=O)NC(NC(=S)Nc2ccccc2C)C(Cl)(Cl)Cl)cc1 (stereo not drawn),.,.,.,.,-1
Clc1ccc(-c2nnc(C34CC5CC(CC(C5)C3)C4)o2)cn1,1,0.9,1,6,-0.23
O=C(CCC1CCCC1)N1CCN(C(=O)COc2ccccc2)CC1,-3,1.1,1,-5,0.52
COc1ccc(-c2nc(-c3ccc(Br)o3)no2)cc1OC,41,1.1,0.6,-9,.
Cc1ccc(OCC(=O)N2CCN(c3nnc(-c4ccccc4)c4ccccc34)CC2)cc1,45,0.5,0.6,47,-1.6
O=C(CCl)Nc1cc(-c2ccccc2)nn1-c1ccccc1,60*,0.2,0.4,83*,-0.73
CC(C)CCN1CC(O)=C(c2nc3ccccc3[nH]2)C1=N,60*,0.3,0.4,68*,0.32
COC(=O)c1cc2oc(C)cc2n1CC(=O)N(C)c1ccccc1,19,0.4,0.8,64*,-0.85
CCN(CC)Cc1c(C(=O)OC(C)C)nnn1-c1nonc1N,26,0.5,0.7,47,0.07
CC(Oc1ccc(Cl)cc1)c1ccnn1S(=O)(=O)c1ccccc1 (stereo not drawn),38,0.2,0.6,82*,-0.1
Cc1ccc(C)n1-c1ccc(-n2cnnn2)cc1,20,0.3,0.8,74*,1.9
Cc1nnc(-c2cnn(C)c2N)n1Cc1cccc(Cl)c1,4,0.9,1,9,1
CCN=C1SC(CC(=O)NCCc2ccc(OC)c(OC)c2)C(=O)N1CC (stereo not drawn),22,0.8,0.8,17,1.1
C=CCn1c(SCC(=O)Nc2cc3oc4ccccc4c3cc2OC)nnc1-c1cnccn1,95*,0.2,0.1,75*,-1.8
CCN(CC(=O)Nc1ccccc1C(=O)OC)S(=O)(=O)c1ccc(OC)cc1,-26,0.4,1.3,65*,-0.11
CC(C(=O)N=c1sc2ccccc2n1C)N1C(=O)C2CC=CCC2C1=O (stereo not drawn),58*,0.2,0.4,80*,-0.69
Cc1ccc(C(C)C)c(Oc2nnnn2-c2ccccc2)c1,76*,0.1,0.2,91*,-2.8
O=C(NC1CCS(=O)(=O)C1)c1ccc(-c2ccc(Br)cc2)o1 (stereo not drawn),9,0.8,0.9,22,0.91
Cc1ccccc1S(=O)(=O)Cc1ccc(C(=O)N2CCN(c3ncccn3)CC2)o1,84*,0.1,0.2,92*,-0.2
O=C(Cc1coc(-c2ccc(F)cc2)n1)Nc1ccccc1,61*,0.1,0.4,86*,2.7
Cc1nc(N2CCC(C)CC2)c2nnn(Cc3ccccc3)c2n1,.,.,.,.,-1.1
SMILES,CYP2C9 inh,CYP2C19 activ,CYP2C9 act,CYP2C19 inhib,PTK2B oligo ant
O=C1CCCN1c1ccc(S(=O)(=O)NCCc2ccc(Cl)cc2)cc1,84*,0.2,0.2,80*,0.77
O=C(Nc1ccccc1-c1ccccc1)C12CC3CC(CC(C3)C1)C2,3,0.8,1,19,-0.85
Cc1cc(C)cc(C(=O)N(NC(=O)Nc2ccc(Cl)cc2)C(C)(C)C)c1,17,0.8,0.8,21,-1.7
CC1=C(C(=O)OCC(C)C)C23C(=O)c4ccccc4C2(O1)OC(N)=C3C#N (stereo not drawn),68*,0.1,0.3,86*,1.1
CC1CCN(C(=O)CN(c2ccc(Cl)c(C(F)(F)F)c2)S(C)(=O)=O)CC1,-133,0.2,2.3*,75*,-0.08
CCOC(=O)CCS(=O)(=O)c1ccc(-c2ccc(S(=O)(=O)CCC(=O)OCC)cc2)cc1,-4,1.2,1,-20,0.09
